Measurements published in PubChem BioAssay.
Calls of active or inactive are those of the source. No stated cut-off is given here; in the data, active means fold change permeability below about 0.7 or above about 1.3; inactive means in between.

experiment: compounds altering in vitro BBB leakiness – cell-based, FITC-avidin fluorescence, HTS, primary screen (AID 1963498); details: brain endothelial barrier, actives lie on both sides; further: test concentration not given here

Fold change permeability, active:
Clc1ccc(N2CCN(Cc3cc4ccccn4n3)CC2)cc1 1.3
CN1C2CCC1CC(OC(c1ccccc1)c1ccccc1)C2 (centres undefined) 1.7
CC(C)NCC(O)c1ccc(O)c(O)c1 (centres undefined) 1.4
CN(C)c1ccc(NCc2ccccn2)cc1 1.5
O=[N+]([O-])c1ccc(-c2nc(-c3ccc(F)cc3)c(-c3ccncc3)[nH]2)cc1 1.4
Nc1ccc2c3c(cccc13)C(=O)NC2=O 2.8
Nc1ccc(-c2ccc3ncc4ccc(=O)n(-c5cccc(C(F)(F)F)c5)c4c3c2)cn1 1.3
C=C1C(=O)O[C@@H]2[C@H]3O[C@]3(C)CC/C=C(\C)CC[C@@H]12 1.3
N=C(N)c1ccc(-c2ccc(-c3ccc(C(=N)N)cc3)o2)cc1 1.5
CN1CCN(c2nc3cc(C(F)(F)F)ccc3n3cccc23)CC1 1.7
C[C@H](O)C(=O)C1=Nc2c(nc(N)[nH]c2=O)NC1 0.7
CN1CCC(=C2c3ccccc3CC(=O)c3sccc32)CC1 1.4
N=C1CCCN1Cc1[nH]c(=O)[nH]c(=O)c1Cl 1.6

Fold change permeability, inactive:
c1cnc2c(c1)ccc1cccnc12 1.2
Nc1ccc(S(=O)(=O)Nc2ccnn2-c2ccccc2)cc1 1.2
CC[N+](CC)(CC)CCOc1cccc(OCC[N+](CC)(CC)CC)c1OCC[N+](CC)(CC)CC 0.8
CCCCCCCCCCCCCCCCCCc1ccc(C(=O)/C=C/C(=O)O)cc1 1.2
C[C@]12CCC(=O)C=C1CC[C@@H]1[C@@H]2CC[C@@]2(C)[C@H]1CC[C@]2(O)C(=O)CO 1.1
COc1cc2c(cc1-c1c(C)noc1C)ncc1[nH]c(=O)n([C@H](C)c3ccccn3)c12 1.1
O=C(OC12CC3CC(CC(C3)C1)C2)c1ccc(NCc2cc(O)ccc2O)cc1 1
C=CCc1ccccc1OCC(O)CNC(C)C (centres undefined) 1.2
Cc1cc2nc(NCCCO)n(CC(=O)c3cc(C(C)(C)C)c(O)c(C(C)(C)C)c3)c2cc1C 1.1
CCN(CC)Cc1ccc(C(=O)N(CCc2ccccc2OC)[C@@H]2CCNC2)cc1 0.9
N#Cc1cc2nc(O)c(O)nc2cc1[N+](=O)[O-] 1.2
O=C(O)c1cc2cc(F)ccc2[nH]1 1.2
NCCCC(=O)O 0.8
COCc1nc2c([nH]1)c(=O)n(C)c(=O)n2CC(C)C 0.8
CC(C)C[C@H](NC(=O)[C@@H](O)[C@H](N)Cc1ccccc1)C(=O)O 1
O=C1NC(=O)c2cc(Nc3ccccc3)c(Nc3ccccc3)cc21 0.9
O=C(O)/C=C/c1ccc(O)c(O)c1 0.8
Nc1ncnc2c1ncn2[C@@H]1O[C@H](CO)[C@@H](O)[C@H]1O 1
OC[C@H]1NC[C@H](O)[C@@H](O)[C@@H]1O 1.1
O=C(O)C1=CCNCC1 1
NC(N)=NCCC[C@H](N)C(=O)O 1.1
NC(=O)C1=CN(C2OC(COP(=O)(O)OP(=O)(O)OC[C@H]3O[C@@H](n4cnc5c(N)ncnc54)C(OP(=O)(O)O)[C@H]3O)C(O)C2O)C=CC1 (some centres undefined) 0.9
O=C1Cc2cc(CCN3CCN(c4nsc5ccccc45)CC3)c(Cl)cc2N1 0.9
CS(=O)(=O)Nc1ccc([N+](=O)[O-])cc1Oc1ccccc1 0.8
CN1CCC[C@@H]1CCO[C@](C)(c1ccccc1)c1ccc(Cl)cc1 1.1
CN(C)CC/C=C1/c2ccccc2Sc2ccc(Cl)cc21 1.1
